Measurements as given in ChEMBL document CHEMBL1961873, “Compounds: GSK PKIS; Assays: Nanosyn kinase panel” (2012).

Tests used:
[1] = biological target: Mast/stem cell growth factor receptor Kit (Homo sapiens) (UniProt P10721); details: at 1 µM
[2] = tested on: Mast/stem cell growth factor receptor Kit (Homo sapiens), P10721 [D816V]; details: at 0.1 µM
[3] = tested on: Mast/stem cell growth factor receptor Kit (Homo sapiens), P10721 [D816V]; details: at 1 µM
[4] = tested on: Mast/stem cell growth factor receptor Kit (Homo sapiens), P10721 [T670I]; details: at 0.1 µM
[5] = tested on: Mast/stem cell growth factor receptor Kit (Homo sapiens), P10721 [T670I]; details: at 1 µM
[6] = tested on: Mast/stem cell growth factor receptor Kit (Homo sapiens), P10721 [V560G]; details: at 0.1 µM
[7] = tested on: Mast/stem cell growth factor receptor Kit (Homo sapiens), P10721 [V560G]; details: at 1 µM
[8] = biological target: Tyrosine-protein kinase Lck (Homo sapiens) (UniProt P06239); details: at 0.1 µM
[9] = biological target: Tyrosine-protein kinase Lck (Homo sapiens) (UniProt P06239); details: at 1 µM
[10] = biological target: Leukocyte tyrosine kinase receptor (Homo sapiens) (UniProt P29376); details: at 0.1 µM
Leukocyte tyrosine kinase receptor (Homo sapiens), sequence (P29376 whole entry): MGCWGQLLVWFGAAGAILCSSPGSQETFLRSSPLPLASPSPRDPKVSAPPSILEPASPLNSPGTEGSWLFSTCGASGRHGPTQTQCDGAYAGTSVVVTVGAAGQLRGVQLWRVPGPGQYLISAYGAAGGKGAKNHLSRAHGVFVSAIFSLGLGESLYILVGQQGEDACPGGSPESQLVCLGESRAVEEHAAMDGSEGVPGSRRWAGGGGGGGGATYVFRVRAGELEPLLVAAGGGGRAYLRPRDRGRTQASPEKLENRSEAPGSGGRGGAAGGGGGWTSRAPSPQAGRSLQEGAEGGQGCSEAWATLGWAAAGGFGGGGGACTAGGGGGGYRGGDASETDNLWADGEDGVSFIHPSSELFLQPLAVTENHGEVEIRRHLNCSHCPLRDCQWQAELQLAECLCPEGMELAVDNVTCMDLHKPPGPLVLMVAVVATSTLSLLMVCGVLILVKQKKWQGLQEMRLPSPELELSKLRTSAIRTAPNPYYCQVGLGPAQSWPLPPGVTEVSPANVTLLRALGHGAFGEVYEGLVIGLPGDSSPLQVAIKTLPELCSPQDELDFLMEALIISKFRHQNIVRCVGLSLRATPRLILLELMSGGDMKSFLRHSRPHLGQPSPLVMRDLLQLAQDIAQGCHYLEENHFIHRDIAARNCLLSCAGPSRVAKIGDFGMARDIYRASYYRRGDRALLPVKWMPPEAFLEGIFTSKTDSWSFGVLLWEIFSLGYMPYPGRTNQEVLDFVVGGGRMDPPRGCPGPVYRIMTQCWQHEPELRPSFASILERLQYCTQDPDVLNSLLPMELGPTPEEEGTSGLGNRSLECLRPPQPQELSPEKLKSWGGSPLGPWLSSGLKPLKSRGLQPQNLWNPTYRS

Mast/stem cell growth factor receptor Kit (Homo sapiens), P10721 [V560G], sequence (P10721 whole entry V560G): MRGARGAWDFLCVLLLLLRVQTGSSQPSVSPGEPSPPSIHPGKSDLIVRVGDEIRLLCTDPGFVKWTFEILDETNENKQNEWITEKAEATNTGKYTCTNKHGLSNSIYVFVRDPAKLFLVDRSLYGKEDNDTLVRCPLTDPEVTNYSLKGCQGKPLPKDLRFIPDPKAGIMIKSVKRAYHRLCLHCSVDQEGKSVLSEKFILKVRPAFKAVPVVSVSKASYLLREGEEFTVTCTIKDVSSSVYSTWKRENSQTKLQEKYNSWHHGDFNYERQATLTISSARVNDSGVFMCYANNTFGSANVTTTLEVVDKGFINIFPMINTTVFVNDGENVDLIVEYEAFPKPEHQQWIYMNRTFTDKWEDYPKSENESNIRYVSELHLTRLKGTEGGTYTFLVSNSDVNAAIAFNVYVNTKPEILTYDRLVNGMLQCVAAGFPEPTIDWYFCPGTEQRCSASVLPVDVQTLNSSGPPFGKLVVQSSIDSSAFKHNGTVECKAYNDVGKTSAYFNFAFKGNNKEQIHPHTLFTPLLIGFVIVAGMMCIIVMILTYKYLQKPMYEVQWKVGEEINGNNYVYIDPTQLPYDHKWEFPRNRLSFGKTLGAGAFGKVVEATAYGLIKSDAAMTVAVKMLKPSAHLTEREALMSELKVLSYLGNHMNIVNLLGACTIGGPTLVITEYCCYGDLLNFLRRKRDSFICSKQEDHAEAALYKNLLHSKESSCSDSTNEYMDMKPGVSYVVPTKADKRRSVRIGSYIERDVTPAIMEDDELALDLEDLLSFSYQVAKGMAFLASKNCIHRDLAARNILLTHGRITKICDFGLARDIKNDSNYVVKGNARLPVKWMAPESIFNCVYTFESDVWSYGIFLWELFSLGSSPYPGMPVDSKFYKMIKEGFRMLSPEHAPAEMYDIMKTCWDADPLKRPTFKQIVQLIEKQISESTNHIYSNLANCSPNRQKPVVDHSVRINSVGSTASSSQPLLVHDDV
Mast/stem cell growth factor receptor Kit (Homo sapiens), P10721 [T670I], sequence (P10721 whole entry T670I): as the sequence (P10721 whole entry V560G) above, with G560V, T670I counted along it
Tyrosine-protein kinase Lck (Homo sapiens), sequence (P06239 2-509 limits assumed): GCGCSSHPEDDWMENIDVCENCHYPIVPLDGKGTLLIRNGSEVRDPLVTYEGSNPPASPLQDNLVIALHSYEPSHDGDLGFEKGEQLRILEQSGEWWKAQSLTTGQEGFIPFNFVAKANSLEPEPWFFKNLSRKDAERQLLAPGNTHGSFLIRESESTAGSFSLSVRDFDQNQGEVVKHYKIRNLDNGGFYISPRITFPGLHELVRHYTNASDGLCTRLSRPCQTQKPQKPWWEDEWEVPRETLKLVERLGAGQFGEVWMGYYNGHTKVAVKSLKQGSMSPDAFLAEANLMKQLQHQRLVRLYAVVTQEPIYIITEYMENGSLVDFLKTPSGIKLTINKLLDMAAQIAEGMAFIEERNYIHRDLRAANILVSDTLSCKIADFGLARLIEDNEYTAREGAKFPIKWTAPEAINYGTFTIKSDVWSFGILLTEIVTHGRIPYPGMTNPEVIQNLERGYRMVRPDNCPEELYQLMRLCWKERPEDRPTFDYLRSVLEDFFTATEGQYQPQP
Mast/stem cell growth factor receptor Kit (Homo sapiens), sequence (P10721 whole entry): as the sequence (P10721 whole entry V560G) above, with G560V counted along it
Mast/stem cell growth factor receptor Kit (Homo sapiens), P10721 [D816V], sequence (P10721 whole entry D816V): as the sequence (P10721 whole entry V560G) above, with G560V, D816V counted along it

| SMILES | inhibition [1] [%] | inhibition [2] [%] | inhibition [3] [%] | inhibition [4] [%] | inhibition [5] [%] | inhibition [6] [%] | inhibition [7] [%] | inhibition [8] [%] | inhibition [9] [%] | inhibition [10] [%] |
| --- | --- | --- | --- | --- | --- | --- | --- | --- | --- | --- |
| Nc1nc(-c2ccc3c(c2)C(=Cc2cc(Br)c(O)c(Br)c2)C(=O)N3)cs1 | 3.41 | 0.19 | -1.02 | -2.39 | -1.52 | 3.52 | 1.96 | -1.54 | 4.41 | 1.87 |
| COc1ccc(COc2ccc(Cc3cnc(N)nc3N)cc2OC)cc1 | 7.39 | -2.58 | -2.51 | -2.93 | -3.14 | 5.62 | 8.16 | 0.03 | 2.78 | -1.03 |
| COc1cc2ncn(-c3cc(O[C@@H](C)c4ccccc4Cl)c(C(N)=O)s3)c2cc1OC | 11.9 | 3.28 | 6.34 | 3.02 | 5.54 | 4.09 | 3.09 | 4.64 | 19.6 | 3.53 |
| COc1ccccc1Nc1ncc(-c2ccccc2)o1 | 98.2 | 4.74 | 6.9 | 17.8 | 77.7 | 31.5 | 85.5 | 4.55 | 9.64 | 3.5 |
| COc1cc2ncn(-c3cc(O[C@H](C)c4ccccc4Cl)c(C(N)=O)s3)c2cc1OC | 27.1 | 4.82 | 14.6 | 5.66 | 32.1 | 4.1 | 13.9 | 5.7 | 27.7 | 3.77 |
| Fc1cccc(COc2ccc(Nc3ncnc4sc(-c5cccs5)cc34)cc2Cl)c1 | 6.67 | 4.5 | 1.72 | 1.75 | 2.96 | 4.3 | 2.12 | 0.99 | 3.56 | -0.03 |
| Nc1nc(-c2ccccn2)c(-c2ccc3ncccc3n2)s1 | 3.6 | 3.62 | 4.08 | 4.81 | 3.16 | -2.5 | 2.06 | 0.48 | 0.19 | 2.47 |
| Cc1nnc(-c2ccc(C)c(-c3ccc(C(=O)Nc4cccc(C#N)c4)cc3)c2)o1 | 6.9 | 2.18 | 2.02 | 0.85 | 1.69 | 0.81 | 2.86 | 1.89 | 2.99 | 2.14 |
| CC(C)=Cc1cccc2c1/C(=N/Nc1ccc(S(N)(=O)=O)cc1)C(=O)N2 | 67.5 | 2.15 | 4.23 | 5.7 | 52.1 | 4.73 | 10.1 | 3.66 | 14.7 | 1.87 |
| CC1=C(C(=O)Nc2ccc3[nH]ncc3c2)C(c2ccc(Cl)c(Cl)c2)CC(=O)N1 (configuration not stated) | 2.48 | -0.94 | 1.14 | 0.21 | 1.52 | 2.42 | 4.56 | 4.63 | 30 | 1.06 |
| CC(=O)Nc1cccc(C#Cc2cncnc2Nc2ccc(OCc3cccc(F)c3)c(Cl)c2)n1 | 2.11 | -0.94 | 3.5 | -1.12 | 0.59 | 2.08 | 4.22 | 1.9 | 1.84 | -0.61 |
| CC1=C(C(=O)Nc2ccc3[nH]ncc3c2)C(c2ccc3ccccc3c2)CC(=O)N1 (configuration not stated) | 7.55 | 0.15 | -0.63 | 1.53 | 2.53 | 1.45 | 2.17 | 21.1 | 64.3 | 2.82 |
| CS(=O)(=O)CCNCc1ccc(-c2ccc3ncnc(Nc4ccc(OCc5ccccc5)c(Cl)c4)c3c2)o1 | 1.79 | 0.03 | 2.97 | 1.42 | 1.36 | 7.05 | 1.37 | 1.77 | 9.7 | 0.32 |
| O=C(Nc1n[nH]c2nc(-c3ccco3)c(Br)cc12)C1CC1 | 4.71 | 4 | -1.99 | 2.25 | 1.3 | 1.23 | 1.62 | 1.39 | 6.71 | 1.93 |
| CN(C)c1cc2c(Nc3ccc4nc(Cc5ccccc5)[nH]c4c3)ncnc2cn1 | 19.2 | 7.07 | 7.56 | 2.88 | 6.63 | 1.39 | 7.78 | 7.36 | 33 | 6.47 |
| CCn1c(-c2nonc2N)nc2c(C#CC(C)(C)O)nc(OC[C@@H](N)c3ccccc3)cc21 | 2.86 | -1.77 | 1.93 | -1.49 | -0.45 | 2.19 | 2.43 | -1.85 | 0.18 | 0.55 |
| NC(=O)c1cccc(Nc2nccc(Nc3cccc4[nH]ncc34)n2)c1 | 91.1 | -2.32 | 14.6 | -2.9 | 4.51 | 5.52 | 22.5 | 36.7 | 81.8 | 4.75 |

| SMILES | inhibition [1] [%] | inhibition [2] [%] | inhibition [3] [%] | inhibition [4] [%] | inhibition [5] [%] | inhibition [6] [%] | inhibition [7] [%] | inhibition [8] [%] | inhibition [9] [%] | inhibition [10] [%] |
| --- | --- | --- | --- | --- | --- | --- | --- | --- | --- | --- |
| Nc1ncnc2occ(-c3ccc(NC(=O)Nc4cccc(C(F)(F)F)c4)cc3)c12 | 97.3 | 3.24 | 6.5 | 72.5 | 83.9 | 104 | 97.8 | 12.1 | 46.7 | 7.15 |
| COc1cc2c(cc1Nc1nc(N3CCc4ccccc43)c3cc[nH]c3n1)N(C(=O)CN(C)C)CC2 | 5.18 | 3.89 | 5.06 | 1.21 | 4.61 | 0.64 | 1.28 | 1.15 | 6 | 75.9 |
| O=C1NC(=O)C(c2ccccc2Cl)=C1Nc1cccc(O)c1 | 0.62 | 2.13 | 2.69 | -1.05 | -0.04 | 0.38 | 1.68 | 2.08 | 5.21 | 0.86 |
| NC(=O)c1ccc(-c2nc(-c3ccccn3)c(-c3ccc4c(c3)OCO4)[nH]2)cc1 | 4.68 | 7.73 | 5.29 | 0.05 | – | 1.28 | 6.23 | 2.19 | 4.07 | 3.03 |
| O=C1NC(=O)C(c2ccc(Cl)cc2)=C1Nc1ccc(Cl)c(C(=O)O)c1 | -0.38 | -3.8 | -3.02 | -0.88 | -1.49 | 2.75 | 8.56 | -0.44 | 0.35 | -1.15 |
| CS(=O)(=O)CCNCc1nc(-c2ccc3ncnc(Nc4ccc(F)c(Cl)c4)c3c2)cs1 | 5.11 | 3.12 | 2.42 | 1.78 | 2.83 | 10.4 | 10.7 | 3.91 | 20 | 2.39 |
| Cc1ccc(C(=O)NC2CCCCC2)cc1-c1ccc(C(=O)NCC2CC2)cc1 | 4.9 | 3.74 | 0.6 | 0.04 | 0.31 | 3.05 | 4.51 | 1.49 | 2.85 | 0.67 |
| CCn1c(-c2nonc2N)nc2cncc(C(=O)N3CC[C@H](N)C3)c21 | 6.77 | 5.29 | 5.73 | 3.35 | 3.02 | 2.5 | -1.61 | – | – | 4.31 |
| CCc1cccc(NC(=O)Nc2ccc(Oc3ccc4nc(NC(=O)OC)[nH]c4c3)cc2)c1 | 93 | 0.55 | 0 | 58.6 | 69.8 | 65.6 | 74.1 | 5.87 | 8.47 | 1.87 |
| c1cnn2ncc(-c3ccnc(Nc4ccc5c(c4)OCCO5)n3)c2c1 | 106 | 3.21 | 9.72 | 49.2 | 93.3 | 38.1 | 83.5 | 3.28 | 9.06 | 6.2 |
| COc1ccc(-c2nn3ncccc3c2-c2ccnc(Nc3ccc(Cl)c(C(F)(F)F)c3)n2)cc1 | 8.96 | 0.87 | 4.92 | -0.64 | 1.14 | 0.89 | -0.17 | -0.04 | 5.83 | 2.25 |
| COc1cc2ncn(-c3cc(OCc4ccccc4C(F)(F)F)c(C(N)=O)s3)c2cc1OC | 20.5 | 5.23 | 7.66 | 3.55 | 9.7 | -1.78 | 2.96 | 0.99 | 12.6 | 2.36 |
| CNC(=O)c1cncc(/C=C/c2c(Cl)cccc2Cl)c1 | 33.4 | 2.74 | 1.88 | 0.36 | 0.46 | -1.49 | 10.9 | 1.21 | 9.89 | 3.47 |
| CCCN1CCC=C(c2ccc(Nc3nc(Nc4ccccc4C(N)=O)c4cc[nH]c4n3)c(C)c2)C1 | 11.6 | 7.12 | 3.39 | 4.53 | 0.85 | -4.87 | -3.21 | 4.63 | 7.36 | 79.4 |
| CCn1c(-c2nonc2N)nc2c(N3CCCC3)nccc21 | 1.81 | -1.12 | -0.65 | -1.62 | -1.43 | -0.78 | 1.06 | -2.27 | -0.36 | 0.51 |
| COc1cc(C)c(NC(=O)CN(C)C)cc1Nc1nc(Nc2cccc(F)c2C(N)=O)c2cc[nH]c2n1 | 4.07 | 2.88 | 1.48 | 0.3 | 0.56 | 0.02 | 0.48 | 1.38 | 1.74 | 92.9 |
| COc1cc2ncn(-c3cc(OCc4ccccc4Cl)c(C(N)=O)s3)c2cc1OC | 15.6 | 0.27 | -0.43 | 2.57 | 8.11 | 2.29 | 3.13 | 2.94 | 19 | 1.19 |
